# The supplement of paper PMC11865577
# Counter-ions that a name gives are not always drawn.
# Tests used:
# Assay in all cases: normalised indicator fluorescence (fraction of RNA + indicator signal without compound); higher = less displacement of indicator (weaker competition)
# Details in all cases: compound concentration: 5 uM, 30 min
# hsa-mir-191 loop = test system: hsa-mir-191 loop
# In short: (§1)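 Indicator fluorescence, corrected by subtracting the buffer-plus-indicator blank and normalized to the RNA-plus-indicator signal without compound, is given as the mean of two independent experiments. The buffer was 20 mM phosphate pH 7.0, 20 mM NaCl and 80 mM KCl, with TO-PRO-1 or TO-PRO-3 and RNA in 96-well plates. Plates were read 30 min after compound addition (about 5 uM final) on an Infinite 200 PRO, exciting at 485 or 620 nm.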
# hsa-mir-21 loop = test system: hsa-mir-21 loop
# In short: as §1
# hsa-mir-221 loop = test system: hsa-mir-221 loop
# In short: as §1
# hsa-mir-374a loop = test system: hsa-mir-374a loop
# In short: as §1
# hsa-mir-6850 loop = test system: hsa-mir-6850 loop
# In short: as §1
# [1] = indicator: TO-PRO-1 0.1 uM, RNA concentration: 0.1 uM
# [2] = indicator: TO-PRO-3 0.5 uM, RNA concentration: 0.5 uM
SMILES,normalised indicator fluorescence (hsa-mir-191 loop; [1]),normalised indicator fluorescence (hsa-mir-191 loop; [2]),normalised indicator fluorescence (hsa-mir-21 loop; [1]),normalised indicator fluorescence (hsa-mir-21 loop; [2]),normalised indicator fluorescence (hsa-mir-221 loop; [1]),normalised indicator fluorescence (hsa-mir-221 loop; [2]),normalised indicator fluorescence (hsa-mir-374a loop; [1]),normalised indicator fluorescence (hsa-mir-374a loop; [2]),normalised indicator fluorescence (hsa-mir-6850 loop; [1]),normalised indicator fluorescence (hsa-mir-6850 loop; [2])
O=C1C[C@@H](c2ccc(O)cc2)Oc2cc(O)cc(O)c21 [Naringenin],0.927,1.03,0.942,1.05,1.07,0.975,1.17,1.18,0.978,1.02
O=c1cc(-c2ccccc2)oc2cc(O)c(O)c(O)c12 [Baicalein],0.599,0.956,0.653,0.944,0.767,0.926,0.88,0.91,0.918,1.05
COc1nc(-c2ccc3c(c2)OCO3)n(-c2ccc(NC(=O)CSc3ccccc3)cc2)n1 [SecinH3],1.09,1.02,0.961,1.2,1.02,1.1,1.01,1.12,1,0.992
O=C(Nc1ccc2[nH]nc(-c3ccncc3)c2c1)[C@@H]1CCN(CC(=O)N2CCN(c3ccc(-c4ncccn4)cc3)CC2)C1,1.05,1.02,1.02,1,1.04,1,1.09,1.16,0.931,0.89
OC[C@H]1O[C@@H](Oc2ccc(O)cc2)[C@H](O)[C@@H](O)[C@@H]1O [Arbutin],0.981,1.07,1.01,1.03,1.08,1.04,1.13,1.04,0.964,1.07
CC(=O)CCCCn1c(=O)c2c(ncn2C)n(C)c1=O [Pentoxifylline],1.05,1.01,1.02,1.04,1.01,1.02,1.04,0.959,0.943,0.997
Oc1ccc(OC2CCCCO2)cc1 (centres undefined) [Deoxyarbutin],1.11,1.06,1.03,1.06,1.03,1.1,1.03,1.13,0.979,1
CC(=O)O[C@H]1C[C@@]2(C)[C@@H](C[C@@H](O)[C@H]3[C@@]4(C)CC[C@@H](O)[C@@H](C)[C@@H]4CC[C@@]32C)/C1=C(\CCC=C(C)C)C(=O)O [Sodium fusidate],1.06,1.05,0.986,1.07,1.01,1.03,1.09,1.11,0.956,1.02
COC(=O)C1=CC[C@@]23CC[C@@H]([C@@](C)(/C=C/C=C(\C)C(=O)O)OC2=O)[C@@]3(OC(C)=O)CC1 [Pseudolaric Acid B],1.02,0.949,1.02,0.979,0.969,0.93,0.998,1.19,1.03,1.03
CCNC(=O)c1noc(-c2cc(C(C)C)c(O)cc2O)c1-c1ccc(CN2CCOCC2)cc1 [Luminespib],1.08,1.05,1.03,1.02,1.06,1.05,1.04,1.15,1.01,1.06
CC(C)(O)[C@@H]1CC[C@](C)([C@H]2[C@@H](O)C[C@@]3(C)[C@@H]4C[C@H](O)[C@H]5C(C)(C)[C@@H](O[C@@H]6OC[C@@H](O)[C@H](O)[C@H]6O[C@@H]6O[C@H](CO)[C@@H](O)[C@H](O)[C@H]6O)CC[C@@]56C[C@@]46CC[C@]23C)O1 [Astragaloside III],1.09,1.07,1.01,1.02,1.06,1.07,1.04,1.19,0.952,1.11
Cc1cc(C(C)(C)C)c(O)c(C(C)(C)C)c1,1.01,1.04,1.04,1,1.05,1.12,1.11,1.19,0.924,1.06
O=[N+]([O-])c1ccc(-c2nc(-c3ccc(F)cc3)c(-c3ccncc3)[nH]2)cc1,1.06,1.03,0.973,1.03,1.16,1.03,1.59,1.15,0.975,1.03
Nc1ncnc2c1ncn2[C@@H]1O[C@H](CO)[C@@H](O)[C@@H]1O [Vidarabine],1.03,1.07,1.03,1.04,1.03,1.04,1.16,1.15,1,1.06
O=c1cc(-c2ccc(O)cc2)oc2cc(O)cc(O)c12 [Apigenin],1.03,1.05,0.934,1,1.04,1.03,1.05,1.22,0.954,1.06
O=c1ccc2ccc(O)c(O)c2o1 [Daphnetin],1.01,0.873,1.09,0.941,0.91,0.965,1.09,1.03,1.19,0.881
N=C(NCCCCCCNC(=N)NC(=N)Nc1ccc(Cl)cc1)NC(=N)Nc1ccc(Cl)cc1 [Chlorhexidine],0.988,1.04,1.05,1,0.96,0.994,1.05,1.05,0.83,1.07
C[C@H]1Oc2cc(cnc2N)-c2c(nn(C)c2C#N)CN(C)C(=O)c2ccc(F)cc21 [Lorlatinib],0.997,1.03,1.05,1.03,0.999,1.02,1.08,1.26,1.14,1.05
NC(=O)N/N=C/c1ccc([N+](=O)[O-])o1 [Furacilin],1.06,1.02,0.909,1.06,1.14,1.03,1.15,1.16,0.927,1.04

SMILES,normalised indicator fluorescence (hsa-mir-191 loop; [1]),normalised indicator fluorescence (hsa-mir-191 loop; [2]),normalised indicator fluorescence (hsa-mir-21 loop; [1]),normalised indicator fluorescence (hsa-mir-21 loop; [2]),normalised indicator fluorescence (hsa-mir-221 loop; [1]),normalised indicator fluorescence (hsa-mir-221 loop; [2]),normalised indicator fluorescence (hsa-mir-374a loop; [1]),normalised indicator fluorescence (hsa-mir-374a loop; [2]),normalised indicator fluorescence (hsa-mir-6850 loop; [1]),normalised indicator fluorescence (hsa-mir-6850 loop; [2])
O=C(O)C(O)Cc1ccc(O)c(O)c1 (centres undefined) [Sodium Danshensu],0.941,1.02,0.888,1.05,0.976,1.05,1.07,0.994,0.964,1.08
COc1ccc(O)cc1 [4-Methoxyphenol],0.962,1.17,0.99,1.05,1.08,1.04,1.19,1.14,0.977,1.11
CC1=NN(c2ccccc2)C(=O)C1 [Edaravone],1.06,1.11,1.07,1.04,1.05,1.04,1.06,1.12,1.05,1.05
C[C@H]1[C@H](C)CC[C@]2(C(=O)O)CC[C@]3(C)C(=CC[C@@H]4[C@@]5(C)C[C@@H](O)[C@H](O)[C@@](C)(CO)[C@@H]5CC[C@]43C)[C@H]12 [Asiatic acid],0.974,1.01,0.904,1.07,1.03,0.961,1.15,1.06,0.846,1.03
Oc1ccc(-c2nc(-c3ccc(F)cc3)c(-c3ccncc3)[nH]2)cc1,1.1,1.04,0.993,1.03,1.08,1.13,1.09,1.2,0.999,1.04
CNc1ccc([N+](=O)[O-])c(Nc2ccc3[nH]ncc3c2)n1,0.903,0.996,0.899,1.02,0.959,1.15,1.1,1.35,0.93,0.929
C/C1=C/CC[C@H](C)C(=O)C[C@@H](C(C)C)C(=O)C1 [Curdione],1.05,1.02,1.04,1.09,1.05,1.16,1.07,1.26,1.14,1.06
COC(=O)c1ccc([C@H]2c3[nH]c4ccccc4c3C[C@H](C(=O)OC)N2C(=O)CCl)cc1,1.05,1,0.974,1.02,0.997,1.09,1.01,1.39,1.09,1.03
CN(C)C[C@@H]1CCn2cc(c3ccccc32)C2=C(C(=O)NC2=O)c2cn(c3ccccc23)CCO1 [Ruboxistaurin hydrochloride],1.1,1.04,0.991,1.01,1,1.12,1.03,1.24,0.894,0.897
O=C1c2c(O)cc(O)cc2OC(c2ccc(O)c(O)c2)C1O (centres undefined) [Taxifolin],0.994,1.06,0.976,1.05,1.05,1.11,1.13,1.15,0.944,1.08
Cc1c(C)c2c(c(C)c1O)CC[C@@](C)(CCC[C@H](C)CCC[C@H](C)CCCC(C)C)O2 [Vitamin E],1.08,1.06,0.956,1.01,1.02,1.07,1.05,1.06,0.907,1.03
O=c1c(O)c(-c2ccccc2)oc2cc(O)cc(O)c12 [Galangin],1.05,1.08,1,1.04,1.03,1.22,1.11,1.3,0.971,1.07
Oc1cc(O)c2c(c1)O[C@H](c1ccc(O)c(O)c1)[C@@H](O)C2 [(+)-Catechin Hydrate],0.971,1.07,0.941,1.02,1.02,1.13,1.15,1.22,0.975,1.09
N=C(NCCCCCCNC(=N)NC(=N)Nc1ccc(Cl)cc1)NC(=N)Nc1ccc(Cl)cc1 [Chlorhexidine hydrochloride],1.01,0.962,0.896,1,1.01,0.981,1.06,1.05,0.906,1.04
CCc1oc2ccccc2c1C(=O)c1cc(Br)c(O)c(Br)c1 [Benzbromarone],0.976,1.01,0.927,1.05,1,1.09,1.16,1.34,0.95,1.04
O=C1O[C@H]([C@@H](O)CO)C(O)=C1O [L(+)-Ascorbic acid],1.01,1,0.953,1,1.05,1.11,1.05,1.12,1.09,1.06
O=c1cc(-c2ccc(O)c(-c3c(O)cc(O)c4c(=O)cc(-c5ccc(O)cc5)oc34)c2)oc2cc(O)cc(O)c12 [Amentoflavone],0.994,1.42,1.16,1.23,1.19,1.17,1.29,,1.07,1.03
NNC(=O)c1ccncc1 [Isoniazid],1.01,1.06,0.967,1.07,0.976,1.01,1.01,1.07,0.921,1.09
